Hits are enriched below; roughly 2% of the tested compounds scored in any of these assays.
IDH1 R132H inh – qHTS for Inhibitors of mutant isocitrate dehydrogenase 1 (IDH1): qHTS; hit rate 0.093% among 390,000; Isocitrate dehydrogenase [NADP] cytoplasmic (Homo sapiens), O75874; Potency, µM (highest dose often 76.6 µM), usual class: inhibitors; AID 602179, 2012; IDH1-R132H enzyme, NADPH consumption, diaphorase/resazurin fluorescence; note: nearly all actives have a fitted effect of over 65% in size
Target sequence (O75874 whole entry R132H, stated change not applied): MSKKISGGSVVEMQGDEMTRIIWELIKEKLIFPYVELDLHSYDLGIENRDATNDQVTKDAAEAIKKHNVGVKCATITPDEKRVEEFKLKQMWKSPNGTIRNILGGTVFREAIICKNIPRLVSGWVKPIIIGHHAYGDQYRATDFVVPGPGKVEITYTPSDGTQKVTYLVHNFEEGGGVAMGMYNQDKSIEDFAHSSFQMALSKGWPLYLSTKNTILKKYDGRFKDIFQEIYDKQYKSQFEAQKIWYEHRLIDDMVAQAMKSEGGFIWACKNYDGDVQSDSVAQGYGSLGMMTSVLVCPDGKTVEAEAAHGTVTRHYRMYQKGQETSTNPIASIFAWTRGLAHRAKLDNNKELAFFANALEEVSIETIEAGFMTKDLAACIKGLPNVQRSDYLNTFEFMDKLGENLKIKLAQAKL
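IDH1-R132H (0.5 ug/mL dispensed) in pH 7.5 Tris buffer was preincubated 30 min with compound, then given a substrate mix of 0.016 mM NADPH and 2 mM alpha-KG for 80 min at room temperature; remaining NADPH was read by diaphorase/resazurin fluorescence.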
Abeta yeast res – qHTS for compounds that reverse cellular toxicity of Amyloid beta (A-beta) peptide in yeast: Primary Screen; yeast expressing A-beta42, growth rescue, OD600, 48 h; response scale: 0% DMSO, 100% iron-clioquinol control; Potency, µM (top dose mostly 46.1 µM), actives largely listed as activators; hit rate 0.063% among 410,000; note: nearly all actives have a fitted effect of over 55% in size
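Growth rescue measured by 600 nm absorbance after 48 h yeast culture at 30 C with compound. Values normalized between DMSO and an equimolar ferric chloride plus clioquinol control.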
aSyn yeast inh – qHTS of alpha-syn Inhibitors | Yeast expressing alpha-synuclein, growth rescue, BacTiter-Glo, 24 h | Potency, µM (doses to about 46.1 µM), usual class: activators | hit rate 0.14% among 370,000 | AID 652106, 2013; note: nearly all actives have a fitted effect of over 65% in size
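Readout is rescue of growth in alpha-synuclein-expressing yeast, so inhibitors of toxicity appear as activators. Growth after 24 hr at 30 deg C in galactose medium is quantified by luminescence.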
TDP-43 yeast inh – qHTS of TDP-43 Inhibitors | hit rate 1.8% among 410,000 | Potency, µM (highest dose often 46.1 µM), hits mostly activators | TDP-43 expressing yeast growth rescue, BacTiter-Glo, 24 h; note: nearly all actives have a fitted effect of over 50% in size
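Growth rescue of TDP-43-toxic yeast measured as ATP luminescence (BacTiter-Glo). Cells grown to mid-log in raffinose, induced in galactose at OD600=0.02, exposed to compound 24 hr at 30 deg C.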
FUS yeast rescue – qHTS for Suppressors of FUS Proteinopathy: Primary screen using FUS-linked yeast assay; S. cerevisiae FUS-expressing, growth rescue, OD600, 24 h; Potency, µM (highest dose often 76.6 µM), hits mostly activators; hit rate 0.24% among 390,000; AID 1347120, 2019; note: nearly all actives have a fitted effect of over 55% in size
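Toxicity suppression screen in FUS-yeast. Cells induced with 2% galactose, starting OD 0.005, treated 24hr at 30C with compounds at multiple final concentrations; growth by OD600.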
LDHA block – qHTS assay for inhibitors of human lactate dehydrogenase | L-lactate dehydrogenase A chain (Homo sapiens), P00338 | purified LDHA, NADH/diaphorase-resazurin fluorescence; active compounds read low | activity change, % (values are at about 110 or 230 µM) | hit rate 0.15% among 480,000 | AID 1347041, 2019; in the data active = activity change below about -30%; inconclusive = mostly about -25% to -30%
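Human LDH5 at 2 nM final in Tris HCl pH 7.4 with 0.06 mM NADH and 0.2 mM pyruvate, reacted 5 minutes at room temperature. Remaining NADH coupled via diaphorase/resazurin; resorufin fluorescence read at 0 and 20 minutes, normalized to enzyme-free and DMSO wells.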
Hits are given with their value; i = inactive; ? = inconclusive; nt = not tested or not shown; [ ] = another dose, or the depositor's remark. Unless noted, calls come from the whole dose curve; as a rule, active = well fitted curve in the direction sought with a large enough effect; inconclusive = small, poorly fitted or top-dose-only effect, or another doubt; inactive = no such curve, though single readings can be large; an effect the other way counts as inactive or inconclusive.

SMILES	IDH1 R132H inh	Abeta yeast res	aSyn yeast inh	TDP-43 yeast inh	FUS yeast rescue	LDHA block
CCn1cc(C(=O)OCC(=O)c2cc(C)n(-c3ccccc3)c2C)c(=O)c2ccc(C)nc21	i	i	i	i	i	i
COc1ccc(Cc2nn3c(-c4cc(OC)c(OC)c(OC)c4)nnc3s2)cc1	i	i	i	22µM	?	i
O=C(CCCn1ncn2c(cc3occc32)c1=O)N1CCc2ccccc2C1	i	i	i	i	i	i
c1ccc(CCc2nnc3sc(-c4ccc5ccccc5n4)nn23)cc1	nt	nt	nt	nt	nt	i
O=C(Cc1ccccc1)Nc1nc(-c2cccs2)cs1	i	i	i	?	i	i
O=C(Nc1ccc2nc(N3CCN(C4CCCCC4)CC3)cc(C(=O)O)c2c1)c1cccc(Cl)c1	nt	nt	nt	nt	nt	i
COc1ccc(S(=O)(=O)NCCc2sc(-c3ccccc3)nc2C)cc1F	i	i	i	22µM	i	i
C[C@@H]1CN([C@H](C)CO)C(=O)c2cc(NC(=O)Cc3cn(C)c4ccccc34)ccc2O[C@H]1CN(C)C(=O)Nc1ccc2c(c1)OCO2	i	i	i	i	32µM	i
c1ccc(OCCCc2nc(-c3cccnc3)no2)cc1	i	i	i	i	i	i
Cc1ccc(NC(=O)C2=C(c3ccccc3)NC(=S)NC2c2ccc(C(C)(C)C)cc2)cc1 (stereo not given)	nt	nt	nt	nt	nt	i
CCCCn1c(SCC(=O)NCc2ccco2)nc2c(sc3ccccc32)c1=O	i	i	i	i	10µM	i
COc1ccccc1CNS(=O)(=O)c1ccc2[nH]c3c(c2c1)CCCCC3	i	i	?	?	i	i
CCOc1ccccc1C(N)=S	nt	nt	nt	nt	nt	i
CCNC(=O)NC(=O)COC(=O)c1cc(-c2ccco2)nc2ccccc12	nt	nt	nt	nt	nt	i
Cc1ccc(S(=O)(=O)NCCc2sc3nc(-c4ccccc4)nn3c2C)cc1C	i	?	nt	13µM	i	i
COc1cccc(C(=O)Nc2cc(NC(=O)c3cccs3)ccc2C)c1	i	i	i	i	i	i
CCC1CCCCN1C(=O)Cn1c(=O)n(-c2ccccc2)c(=O)c2sccc21 (stereo not given)	nt	nt	nt	nt	nt	i
Cc1cc(C)cc(OCC(=O)N2CCC(c3nc4ccccc4o3)CC2)c1	i	i	nt	22.4µM	i	i
O=C1Nc2ccccc2C12Nc1ccccc1-c1nc3ccccc3n12 (stereo not given)	i	i[9.22 µM]	i	i	i	i
COc1ccc(-n2nc([N+](=O)[O-])c(=NCCC3=CCCCC3)n2O)cc1	i	i	i	20µM	i	i
O=C(NC1CC1)C1=C[C@H](c2csc3ccccc23)C[C@H](OCc2ccc(CO)cc2)O1	i	i	i	?	i	i
Cc1cccc(-c2nnc(NC(=O)c3ccc(Cl)cc3)o2)c1	i	?	7.08µM	?	i	i
Cc1ccc(/C=C(\NC(=O)c2ccc(C)cc2)c2nc(=S)[nH][nH]2)cc1	i	i	i	20µM	i	i
Cc1nc2ccccn2c1C(=O)/C=C/c1cccc([N+](=O)[O-])c1	i	i	i	2.51µM	i	i
Cc1ccc(NC(=O)C2(NC(=O)c3cccc(N4C(=O)CSC4c4ccccc4)c3)CCCCC2)cc1 (stereo not given)	i	i	i	i	28µM	i
SMILES	IDH1 R132H inh	Abeta yeast res	aSyn yeast inh	TDP-43 yeast inh	FUS yeast rescue	LDHA block
Cc1ccc(CN=c2c([N+](=O)[O-])nn(-c3cccc(Cl)c3)n2O)cc1	i	?	i	10µM	i	i
CN(C(=O)Cc1c[nH]c2ccccc12)c1nc2ccccc2s1	nt	nt	nt	nt	nt	i
Clc1ccc(-n2nnnc2-c2cnc3ccccc3c2-c2ccccc2)cc1	i	i	?	?	i	i
O=S(=O)(Nc1ccc2c(c1)OCO2)c1cccc(Br)c1	i	i	i	13µM	nt	i
Cc1ccc(N2C(S)=C(C#N)C(=O)NC23CCCCC3)cc1	i	i	i	22µM	nt	i
CCC1CN(CC(=O)Nc2cc(C)cc(C)c2)c2ccccc2S1 (stereo not given)	nt	nt	nt	nt	nt	i
O=C(COc1ccc(Br)cc1Cl)c1ccc[nH]1	i	i	i	20µM	i	i
Cc1ccc(SCc2nc(N)nc(Nc3ccccc3C)n2)cc1C	i	i	i	17.8µM	?	i
Cc1ccc(-c2noc(-c3cccn3CC(=O)N3CCC(C)CC3)n2)cc1	nt	nt	nt	nt	nt	i
CCOC(=O)Cc1csc(NC(=O)c2ccc(Br)cc2)n1	i	i	i	13µM	i	i
c1cnc2c(c1)ccc1cccnc12	i	i	i	35.5µM	i	i
CCN(CC)CC#CC(OC)(c1ccccc1)C1CCCC1 (stereo not given)	nt	nt	nt	nt	nt	i
COc1cccc2c(C)nc(Nc3nc(C)c(Cc4ccc(Cl)cc4)c(=O)[nH]3)nc12	nt	nt	nt	nt	nt	i
Clc1ccc(-c2csc(NC3CC3)n2)c(Cl)c1	nt	nt	nt	nt	nt	i
C=CCc1c(C)nc2c(OC)cccc2c1Cl	i	i	i	i	i	i
O=C(c1cc(-c2ccccc2)nc2ccccc12)N1CCc2ccccc2C1	i	i	i	25.1µM	nt	i
Cc1ccc(-c2ccccc2)n1-c1ccc(C(=O)O)cc1	i	i	i	13µM	i	i
Cc1ccc(Nc2ncnc3c2nc2n3CCCC2)c(Br)c1	i	i	nt	18µM	i	i
O=c1[nH]nc(-c2ccco2)c2c1Nc1nnnn1C2c1ccc(Br)cc1 (stereo not given)	nt	nt	nt	nt	nt	i
Cn1c(SCC(=O)Nc2ccc(C(=O)O)cc2)nc2scc(-c3ccccc3Cl)c2c1=O	i	i	nt	i	35.5µM	i
CC(C(=O)NCc1ccc2c(c1)OCO2)N1c2cccc3cccc(c23)S1(=O)=O (stereo not given)	i	i	i	12.6µM	i	i
COCCNC(=O)C(c1ccc(C)o1)N(C(=O)c1snc(C(N)=O)c1N)c1ccc(C)cc1 (stereo not given)	i	i	?	i	i	i
CCc1ccccc1NC(=O)C(=O)NCCCN1CCOCC1	i	i	i	i	i	i
N#C/C(=N\Nc1cccc(C(F)(F)F)c1)C(=O)c1ccsc1	i	i	i	10µM	i	i
COc1ccc(OC)c(-c2noc(N3CCN(c4ccc(Cl)cc4)CC3)n2)c1	i	i	nt	11µM	i	i
Cc1ccc(-c2cc(C(=O)N3CCN(Cc4ccncc4)CC3)c3ccccc3n2)o1	nt	nt	nt	nt	nt	i
N#Cc1ccccc1OCC(=O)N1CCN(c2ccccc2F)CC1	i	i	nt	22.4µM	i	i
CCc1ccc(N=c2c([N+](=O)[O-])nn(-c3ccccc3)n2O)cc1	i	?	i	13µM	i	i
CCOC(=O)c1ccc(Oc2c(C)oc3cc(OCC(=O)c4ccc(OC)cc4)ccc3c2=O)cc1	nt	nt	nt	nt	nt	i
CC(C)(C)NC(=O)c1cc(-c2ccccc2Cl)nc2ccccc12	nt	nt	nt	nt	nt	i
